According to PubChem BioAssay AID1159580 (chemical genetic matrix, 2015):
Screen size: about 5,500 compounds; about 2,000 (36%) were called active. Not shown: some 18% with an inconclusive outcome. No stated cut-off is given here; in the data, active means normalized growth mostly below about 0.91 (no sharp cut-off); inconclusive means no clear call, values can overlap the other calls; inactive means mostly above about 0.92. The list shows a part of the results.

Experiment: chemical genetic growth profiling, strain panel (AID 1159580);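 further: tested at 20 µM; growth read once vehicle control cultures reached saturation at 30 °C; 1 = growth at the plate median or of vehicle wells; lower values mean less growth of the strain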
Conditions: S. cerevisiae deletion strains, growth OD
[1] = locus YAL040C, strain CLN3, hits give low values
[2] = locus YER002W, strain NOP16, hits give low values
[3] = locus YGR229C, strain SMI1, hits give low values
[4] = locus YMR263W, strain SAP30, hits give low values
[5] = locus YNL128W, strain TEP1, hits give low values
[6] = locus YNL153C, strain GIM3, hits give low values
[7] = locus YNL175C, strain NOP13, hits give low values
[8] = locus YNL197C, strain WHI3, hits give low values
[9] = locus YNL224C, strain SQS1, hits give low values
[10] = locus YOR083W, strain WHI5 (second series), hits give low values
[11] = locus YCL061C, strain MRC1 (second series), hits give low values
[12] = locus YDR363W, strain ESC2, hits give low values
[13] = locus YMR307W, strain GAS1, hits give low values
[14] = locus YPL055C, strain LGE1, hits give low values
[15] = locus YPL241C, strain CIN2, hits give low values

Measured: normalized growth

NC(N)=NCCC[C@H](N)C(=O)O
inactive: [1] 1.09 | [2] 1.01 | locus YGR078C, strain PAC10, hits give low values 0.987 | [3] 0.98 | [4] 1.01 | [5] 0.986 | [6] 1.01 | [7] 0.981 | [8] 0.989 | [9] 0.999 | locus YNL322C, strain KRE1, hits give low values 0.984 | [10] 0.975

CCCCC#Cc1nc(N)c2ncn([C@@H]3O[C@H](C(=O)NCC)[C@@H](O)[C@H]3O)c2n1
inactive: [1] 0.949 | [11] 0.996 | [12] 1 | [2] 1 | [4] 0.996 | [13] 1.01 | [6] 1.19 | [7] 0.98 | [8] 0.982 | [9] 1.01 | [10] 0.982 | [14] 0.991 | [15] 0.994

COc1nc(C)nc(Cl)c1NC1=NCCN1
inactive: locus YAL013W, strain DEP1, hits give low values 1.01 | [1] 0.999 | [11] 0.999 | locus YDR150W, strain NUM1, hits give low values 0.996 | [12] 1.01 | [2] 0.987 | [3] 1.01 | locus YJR075W, strain HOC1, hits give low values 0.99 | [4] 0.998 | [13] 1.01 | [5] 1.01 | [7] 1 | [8] 1 | [9] 1.01 | [10] 1.01 | [14] 0.998 | [15] 0.997

Cc1c(C(=S)Nc2ccccc2)sc2ccccc12
inactive: locus YAR019C, strain CDC15, hits give low values 0.943 | locus YBL105C, strain PKC1, hits give low values 0.958 | locus YBR135W, strain CKS1, hits give low values 0.935 | locus YBR136W, strain MEC1, hits give low values 0.947 | locus YBR160W, strain CDC28, hits give low values 0.948 | locus YDL017W, strain CDC7, hits give low values 0.964 | locus YDL028C, strain MPS1, hits give low values 0.953 | locus YDL101C, strain DUN1, hits give low values 0.961 | locus YDL108W, strain KIN28, hits give low values 0.946 | locus YDL132W, strain cdc53, hits give low values 0.967 | locus YDL214C, strain PRR2, hits give low values 0.881 | locus YDR052C, strain DBF4, hits give low values 0.959 | locus YDR054C, strain cdc34, hits give low values 0.938 | locus YDR226W, strain ADK1, hits give low values 0.941 | locus YDR477W, strain SNF1, hits give low values 0.887 | locus YER123W, strain YCK3, hits give low values 0.882 | locus YER133W, strain GLC7, hits give low values 0.865 | locus YFL009W, strain cdc4, hits give low values 0.943 | locus YFL029C, strain CAK1, hits give low values 0.941 | locus YFR003C, strain YPI1, hits give low values 0.949 | locus YFR019W, strain FAB1, hits give low values 0.948 | locus YFR028C, strain CDC14, hits give low values 0.969 | locus YGR040W, strain KSS1, hits give low values 0.867 | locus YGR052W, strain FMP48, hits give low values 0.968 | locus YGR092W, strain DBF2, hits give low values 0.728 | locus YHR079C, strain IRE1, hits give low values 0.816 | locus YHR082C, strain KSP1, hits give low values 0.863 | locus YHR205W, strain SCH9, hits give low values 0.861 | locus YIL147C, strain SLN1, hits give low values 0.951 | locus YJL095W, strain BCK1, hits give low values 0.886 | locus YJL128C, strain PBS2, hits give low values 0.95 | locus YJL157C, strain FAR1, hits give low values 0.863 | locus YJR016C, strain ILV3, hits give low values 0.946 | locus YJR066W, strain TOR1 (second series), hits give low values 0.818 | locus YJR066W, strain TOR1, hits give low values 0.899 | locus YKL048C, strain ELM1, hits give low values 0.933 | locus YKL067W, strain YNK1, hits give low values 0.884 | locus YKL101W, strain HSL1, hits give low values 0.917 | locus YKL193C, strain SDS22, hits give low values 0.94 | locus YKL203C, strain TOR2, hits give low values 0.925 | locus YLR113W, strain HOG1, hits give low values 0.915 | locus YLR133W, strain CKI1, hits give low values 0.888 | locus YLR403W, strain SFP1, hits give low values 0.81 | locus YML070W, strain DAK1, hits give low values 0.865 | locus YMR001C, strain CDC5, hits give low values 0.938 | locus YMR205C, strain PFK2 (second series), hits give low values 0.879 | locus YMR277W, strain FCP1, hits give low values 0.939 | locus YNL006W, strain LST8, hits give low values 0.951 | locus YNL020C, strain ARK1, hits give low values 0.875 | locus YNL161W, strain CBK1, hits give low values 0.954 | locus YNL183C, strain NPR1, hits give low values 0.863 | locus YNL207W, strain RIO2, hits give low values 0.946 | locus YNL222W, strain SSU72, hits give low values 0.941 | locus YNL307C, strain MCK1 (second series), hits give low values 0.842 | locus YOL078W, strain AVO1, hits give low values 0.934 | locus YOL136C, strain PFK27, hits give low values 0.859 | locus YOR061W, strain CKA2, hits give low values 0.854 | locus YOR119C, strain RIO1, hits give low values 0.965 | locus YOR231W, strain MKK1, hits give low values 0.879 | locus YOR329C, strain SCD5, hits give low values 0.958 | locus YPL031C, strain PHO85, hits give low values 0.862 | locus YPL153C, strain RAD53, hits give low values 0.847 | locus YPL204W, strain HRR25, hits give low values 0.828 | locus YPL209C, strain IPL1, hits give low values 0.95 | locus YPL256C, strain CLN2, hits give low values 0.899 | locus YPR025C, strain CCL1, hits give low values 0.945 | locus YPR106W, strain ISR1, hits give low values 0.951 | locus YPR111W, strain DBF20, hits give low values 0.99 | strain NNK1, hits give low values 0.949 | strain TSCII, hits give low values 0.941
active: locus YHR030C, strain SLT2, hits give low values 0.809
